Out of some 1,300 compounds screened, about 380 (29%) were called active. Not shown: some 37% with an inconclusive outcome. Calls come from the whole dose curve; as a rule, active = well fitted inhibition curve with a large enough effect; inconclusive = small, poorly fitted or top-dose-only effect; inactive = flat fitted curve, though single readings scatter. The list shows a part of the results. A call without a number means that no potency is given here.
Potency is the fitted concentration of half-maximal effect.

The target in the test is Thyrotropin receptor (Homo sapiens) (UniProt P16473). Put plainly: qHTS for antagonists of the Thyroid Stimulation Hormone Receptor: Hit Validation in Primary Screen. Note: nearly all actives have a fitted effect of over 80% in size. The note with it: TSHR-expressing cells, cAMP antagonist mode; series mostly up to 58 µM. In short, it runs like this: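 Competitive HTRF detected cAMP in lysates of TSHR cells, read 30 minutes after antibody and d2 addition at room temperature. Before lysis, cells had 2 hours at 37 deg C with compound plus EC80 TSH, 4nM final.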
Chain of Thyrotropin receptor (Homo sapiens) (P16473 whole entry, looked up): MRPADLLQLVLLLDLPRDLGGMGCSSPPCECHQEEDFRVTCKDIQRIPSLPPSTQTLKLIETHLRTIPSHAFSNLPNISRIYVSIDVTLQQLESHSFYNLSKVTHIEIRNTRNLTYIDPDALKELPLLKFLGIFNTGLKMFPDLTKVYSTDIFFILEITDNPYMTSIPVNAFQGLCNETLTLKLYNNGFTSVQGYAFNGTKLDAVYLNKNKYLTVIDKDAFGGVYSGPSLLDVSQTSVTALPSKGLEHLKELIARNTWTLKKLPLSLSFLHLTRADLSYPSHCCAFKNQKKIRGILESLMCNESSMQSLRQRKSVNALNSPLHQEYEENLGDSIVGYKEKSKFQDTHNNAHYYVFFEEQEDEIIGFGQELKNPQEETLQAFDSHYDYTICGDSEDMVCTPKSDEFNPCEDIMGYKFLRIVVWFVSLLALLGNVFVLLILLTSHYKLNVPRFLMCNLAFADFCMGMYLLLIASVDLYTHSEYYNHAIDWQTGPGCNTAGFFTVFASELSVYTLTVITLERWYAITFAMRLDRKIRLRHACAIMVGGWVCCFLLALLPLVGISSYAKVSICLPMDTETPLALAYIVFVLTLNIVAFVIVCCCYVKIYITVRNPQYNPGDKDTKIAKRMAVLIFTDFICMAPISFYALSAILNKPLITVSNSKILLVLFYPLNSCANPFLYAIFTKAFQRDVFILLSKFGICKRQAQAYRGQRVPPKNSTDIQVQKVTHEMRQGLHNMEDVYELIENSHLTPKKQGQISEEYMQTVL
On the technique in general: Quantitative high-throughput screening tests each substance at several concentrations.
For the compound `CS(=O)c1ccc(-n2c(=O)n(Cc3ccccc3)c(=O)c3[nH]cnc32)cc1` (stereo not given), the Potency entry is “inactive”.
To `O=C(O)c1ccc(NC2=C(Cl)C(=O)c3ccccc3C2=O)cc1` belongs 30.1 µM (active); to `CS(=O)(=O)N(CC(=O)N1CCOCC1)c1cccc(F)c1`, “inactive”; to `O=c1cc(C(F)(F)F)[nH]c2ccc(OC(F)(F)F)cc12`, 9.53 µM (active).
As for `O=C(O)c1cccc(NC2=C(Cl)C(=O)c3ccccc3C2=O)c1`, the Potency is 23.9 µM (active).
As for `C(=N\N1CCN(Cc2cccc3ccccc23)CC1)/c1cccnc1`, the Potency entry was “inactive”.
To `COCC(=O)N1CCC(n2nccc2NC(=O)c2ccccc2OC)CC1` belongs “inactive”; to `O=C(NCCCN1CCOCC1)c1ccc2c(c1)N(Cc1ccc(Cl)cc1)C(=O)c1ccccc1S2=O` (stereo not given), “inactive”.
To `COc1cccc(NC(=S)N2CCCN(Cc3ccc(F)cc3)C2)c1` belongs “inactive”.
To `O=[N+]([O-])c1ccc(NC(=S)NCc2ccc(F)cc2)cc1` belongs 9.53 µM (active); to `Nc1nc(SCC(=O)Nc2ccc([N+](=O)[O-])cc2)[nH]c(=O)c1NC(=O)c1ccc(Br)cc1`, “inactive”.
As to `COc1ccc(-c2cc(-c3nc4ccccn4c3NCc3ccccc3)ccc2OC)cc1`, the Potency was 2.69 µM (active).
To `CSc1ccccc1OCc1cc(C(=O)NC2CCc3ccccc32)no1` (stereo not given) belongs “inactive”; to `COc1ccc(C(=O)c2ccccc2)c2c(O)ccc(C(=O)c3ccccc3)c12`, 12 µM (active); to `CC[n+]1c(/C=C/c2ccc(N(C)C)cc2)ccc2ccccc21`, 26.9 µM (active).
To `C=CCNC(=O)c1ccc(NC(=O)C2=CSCCO2)cc1` belongs “inactive”; to `N#Cc1c(SCc2c(Cl)cccc2Cl)nc(N)[nH]c1=S`, 19 µM (active).
To `Cc1nc2ccccc2n1CCOc1ccccc1` belongs “inactive”.
As to `O=[N+]([O-])c1ccc(S(=O)(=O)c2ccccc2)nc1`, the Potency is 37.9 µM (active).
To `O=C(Nc1ccc(Br)cc1)c1cccc(S(=O)(=O)Nc2cnc3ccccc3c2)c1` belongs 21.3 µM (active).
To `Cn1c(CNC(=O)C(Cc2ccccc2)NC(=O)c2ccccc2)cc(=O)n(C)c1=O` (stereo not given) belongs “inactive”.
To `CCCCCc1c2c(cc(O)c1C(=O)O)OC(=O)c1c(cc(OC)cc1C(=O)CCCC)O2` belongs 33.8 µM (active); to `CC(C)C1Nc2c(O)cc(Cl)c([N+](=O)[O-])c2C2C=CCC21` (stereo not given), 8.49 µM (active).
With `CCOc1ccccc1NC(=O)C(NCCc1ccc(OC)cc1)c1ccccc1` (stereo not given), the Potency result was “inactive”.
To `NC(=O)c1cc(S(=O)(=O)NCc2ccc(F)cc2)cs1` belongs “inactive”.
To `CCCc1ccc(-c2c(C)sc(NC(=O)c3ccnn3C)c2C#N)cc1` belongs 23.9 µM (active).
To `Cc1ccc(CCNC(=O)C2CC(c3cc(C(F)(F)F)cc(C(F)(F)F)c3)=NO2)cc1` (stereo not given) belongs “inactive”.
As for `COc1ccc(OC)c(C2=NOC(C(=O)NCC3CCCO3)C2)c1` (stereo not given), the Potency entry was “inactive”.
To `COc1ccc(-c2nnc(CSc3nc4ccccc4c(=O)n3CC3CCCO3)o2)cc1OC` (stereo not given) belongs “inactive”.
To `N#Cc1nc(-c2ccccc2)oc1N1CCN(C(=O)c2ccco2)CC1` belongs “inactive”; to `C=C(C)C(=O)OCC(O)COc1ccc(C(C)(C)c2ccc(OCC(O)COC(=O)C(=C)C)cc2)cc1` (stereo not given), 21.3 µM (active); to `COc1ccc(NS(=O)(=O)c2cc(-c3cnc(C4CC4)o3)ccc2C)cc1`, 26.9 µM (active).
Regarding `O=C(NC(Nc1nc2ccc([N+](=O)[O-])cc2s1)(C(F)(F)F)C(F)(F)F)c1cccnc1`, the Potency is 7.57 µM (active).
Turning to `CC[C@@H](C(=O)[C@@H](C)[C@@H](O)[C@H](C)CCc1ccc(C)c(O)c1C(=O)O)[C@H]1O[C@](CC)([C@H]2CC[C@](O)(CC)[C@H](C)O2)C[C@@H]1C`, the Potency is 4.78 µM (active).
To `CCN(CC)S(=O)(=O)c1cccc(C(=O)Nc2nc3cc4c(cc3s2)OCCO4)c1` belongs 21.3 µM (active); to `O=C(CNC(=O)c1ccco1)OCC(=O)c1ccccc1`, “inactive”.
To `CC1CCCC(NC(=O)CN2C(=O)COc3ccccc32)C1C` (stereo not given) belongs “inactive”; to `Cc1ccc(S(=O)(=O)NCCNc2ccc([N+](=O)[O-])cc2)cc1`, “inactive”; to `O=C(O)c1ccc(CNC(=O)c2ccc3c(c2)C(=O)N(Cc2cccnc2)C3=O)cc1`, “inactive”.
To `Cc1ccc(CNC(=O)CCNC(=O)N2CCn3c2nc2ccccc23)cc1` belongs “inactive”; to `Cc1ccc(-c2nnc(SCC(=O)NC3CCCC3)n2C)cc1`, “inactive”.
As for `CC(=O)Nc1ccc(-c2csc(NC(=O)Nc3ccccc3)n2)cc1`, the Potency was 37.9 µM (active).
In the case of `Clc1ccc(C2Nc3cccc4cccc(c34)N2)cc1`, the Potency result was “inactive”.
To `COc1ccc(-c2csc3ncn(Cc4ccccc4)c(=O)c23)cc1` belongs “inactive”.
To `CC(=O)N(C)c1ccc(N=NC2C(=O)N(C(N)=S)N=C2C)cc1` (stereo not given) belongs “inactive”; to `Cc1ccccc1Oc1cc(-n2ncc(Cl)c(Cl)c2=O)ncn1`, 12 µM (active); to `CC1CCCC(N2CCN(S(=O)(=O)c3ccccc3)CC2)C1` (stereo not given), “inactive”.
To `OCCSc1nnc(Nc2ccccc2)s1` belongs “inactive”; to `Cc1ccc(-n2[nH]c(C)c(/C=N/Nc3ccc([N+](=O)[O-])cc3[N+](=O)[O-])c2=O)cc1`, 6.75 µM (active).
For the compound `CCc1ccc(NS(=O)(=O)c2cc3[nH]c(=O)c(=O)[nH]c3cc2C)cc1`, the Potency entry is “inactive”.
To `Cc1ccccc1-n1nnnc1SC1CCOC1=O` (stereo not given) belongs “inactive”; to `Cc1ccccc1C(=O)N1CCN(c2ccc(NC(=S)NC(=O)c3ccco3)cc2)CC1`, 21.3 µM (active); to `CCc1cc2c(NCc3ccccc3)nc(C)nc2s1`, 23.9 µM (active).
To `Cc1cc(C)n(C(=O)/C(C#N)=N/Nc2cc(Cl)cc(Cl)c2)n1` belongs 4.78 µM (active); to `CN(C)c1ccc(/C=C/c2ccc3c4ccccc4ccc3[n+]2-c2ccccc2)cc1`, 23.9 µM (active).
To `Cc1ccc(S(=O)(=O)Oc2ccc(/C=C(/NC(=O)c3ccccc3)C(=O)Nc3ccccc3)cc2)cc1` belongs “inactive”.
Turning to `O=C(Nc1ccncc1)Nc1cc(Cl)ccc1Cl`, the Potency entry was “inactive”.
To `Cc1ccc(CN2C(=O)c3ccccc3Sc3ccc(C(=O)NCCCN4CCOCC4)cc32)cc1` belongs “inactive”; to `Cn1c2c(c(=O)n(C)c1=O)C(C(F)(F)F)(C(F)(F)F)N=C(c1ccc(Cl)cc1)N2`, 19 µM (active); to `COC(=O)CN1C(=O)COc2ccc(S(=O)(=O)N3CCCC3)cc21`, “inactive”.

The record behind these values is PubChem BioAssay AID602292 (National Center for Advancing Translational Sciences (NCATS), 2012).
